Measured values taken from PubChem BioAssay AID1508600 (Functional Genomics Laboratory (NCATS/FGL), 2020).
Screen size: about 53,000 sequences; about 3,700 (7%) were called active. The sample as a whole holds a higher share of actives than the screen did. Unmarked numbers belong to inactive results.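 The calls were made as follows: active = gene knockdowns whose robust z-score for IL-1 alpha signal is at least 2 or at most -2, so actives lie on both sides; inactive = the rest.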

Assay: Components of the Cytosolic LPS Sensing Pathway: Gene Identification via Genome-wide siRNA Screen
Settings: RAW264.7 macrophages, IL-1a HTRF, actives lie on both sides, screened at 100 nM (by protocol), cells primed 5 h with Pam3CSK4 first
Source text: Non-canonical inflammasome activation by cytosolic LPS is a critical component of the host response to Gram-negative bacterial infection, however we lack a comprehensive understanding of the cellular processes that control this pathway. Here we describe a genome-wide siRNA screen to identify genes regulating the mouse macrophage IL-1 alpha response to cytosolic LPS.
RAW264.7 cells were maintained in complete DMEM media, comprising DMEM with 4.5 g/L glucose, 10% FBS (Gemini Bio-Products, West Sacramento, CA), 2 mM Glutamine (Lonza) and 20 mM HEPES (Lonza), hereafter complete DMEM.
The RNAi screen was conducted in 384-well format using the Ambion Silencer Mouse Genome siRNA Library (#4391425), which consists of three unique, nonoverlapping, nonpooled siRNAs for each of 17,000 gene targets. siRNA reagents ([…]) were stamped into 384-well white flat-bottom microplates (Corning, 3570) using a Velocity11 VPrep liquid handling system (Agilent) integrated into a BioCel robotic platform (Agilent) in columns 1-22, leaving columns 23-24 empty for negative (Ambion, Negative control #1) and positive (mouse Casp4) controls, respectively. The median value of each plate's negative control column was used to normalize sample wells, and the positive control was used to assess transfection efficiency and assay performance.
Lipofectamine RNAiMAX Transfection Reagent ([…]; Invitrogen) was added in […] serum-free, antibiotic-free media to plate wells using a Thermo Scientific Matrix WellMate and Microplate Stacker. Plates were incubated for 45 min at room temperature to allow for the sufficient formation of siRNA-lipid complexes. Cells were seeded at a density of 1x10^4 cells per well in 20 microL media containing 20% (vol/vol) FBS without antibiotics. The final concentration of siRNA in each well was 100 nM. Cells were cultured for 48h at 37 degrees C in 5% CO2 before addition of […] of TLR ligand Pam3CSK4 for 5 hours. The medium was then removed, replaced with […] growth media and cell were transfected with […] of LipidA and TransIT-TKO (Mirus) for 24 hour. At the end of the LipidA treatment, […] of supernatant was transferred to a 384 Greiner Bio-one non-binding low volume plate and […] of IL-1a HTRF reagent (Cisbio, 62MIL1APEH) was added and incubated at room temperature overnight. The plates were read on an EnVision plate reader (PerkinElmer). Cell viability was measured by adding 20ul Cell Titer Glo to the original plate and running a luminescence read on the EnVision. The quantified IL-1a signal for each siRNA gene-targeted well was divided by the median of the negative control wells and multiplied by 100 to achieve a negative control normalized value for each well/siRNA. This normalized value was then used to generate a robust z-score by first taking the log of each value and then by subtracting the median and dividing by the […].

| Sequence | z-score |
| --- | --- |
| GGAUGAAGUUCUUUUUCAATT against Pdcd11 | 2.28 (active) |
| CCAAGAGUUGUCAAUAUAATT against Crisp3 | 0.768 |
| UAAAUGAGCUCGUAAUCUUTT against Olfr874 | 3.23 (active) |
| GGACAACCAAAAUGCAUUUTT against Zic3 | 0.517 |
| GGACAUCCUCUUACAGUGGTT against Zg16 | 0.333 |
| GGUUACAGAAGAAUUAGAATT against Ift57 | 9.9e-05 |
| GGGAUUGAUUUCAACAAUGTT against Vmn1r33 | 0.464 |
| GGACAAUUCCAGUCAAUAATT against Ccdc115 | -1.01 |
| GGAGAACAGUUUCAAGAUGTT against Rnf152 | -0.487 |
| GGAUGAAGAGAAAGUUCUATT against Mak | 2.49 (active) |
| CGCGCUUCUACUUUUUUUATT against Nkx2-1 | 0.406 |
| GUUGCCAGAUUUGGAUAUUTT against Abcg5 | 0.664 |
| GGGAGUUAUAUAAAUGCAUTT against Taf7l | -1.13 |
| GGCGGCUGAAAGUUUUGCATT against Pklr | 0.94 |
| GCUACUUGCUCAUACAAAGTT against Rag2 | 0.65 |
| GGUAGAUGAUGAAAAACAATT against Erich3 | -2.02 (active) |
| GCAGGAGGUUUAUACAGCCTT against Spata5 | -0.969 |
| GGAAUCGGUGGCCAUCAAUTT against Olfr771 | 0.458 |
| GCAGCUUUGAAAUUGUCCATT against Stard5 | -1.72 |
| GGAAGGAGGACAGAGGAAUTT against Tmem19 | 2.34 (active) |
| GGAAGAAUUCUUGAAGAUGTT against Cetn4 | 1.13 |
| CCUAGAUUAAAUACUCGGATT against Saxo2 | 1.45 |
| CCUUAAUCCAAACAAGUCUTT against Ncl | 1.08 |

| Sequence | z-score |
| --- | --- |
| CCCGGAGCUUGAAUUACUGTT against Usp7 | 2.36 (active) |
| GGAGUUGUCUACCAAAGUUTT against Reep5 | 0.609 |
| GCAAGAUCCCGACACAUACTT against Tead4 | -2.22 (active) |
| GGUGGAACAGUGGAAUUCGTT against Grhpr | 2.41 (active) |
| GCGACAACUGUGAUAUACCTT against Liph | -0.485 |
| GGUAAAUGAUCUGAAAAUGTT against Rps6ka6 | -0.46 |
| GGUGCUUAAUUCCUGUCCCTT against Ggn | -0.855 |
| GGCUCCUAACUCACUGGGATT against Ormdl1 | 0.0548 |
| GGUCUCUUCAUGAUGGAUGTT against Akt1s1 | 0.731 |
| GGUUCUGAAGAUGGAGGUUTT against Ttbk2 | 1.22 |
| GCCUGGAGACUACAUAUCCTT against Cdc20 | -2.09 (active) |
| GGUAGCUCUGAGACAAUUCTT against Pkhd1l1 | 0.857 |
| GGAGAUGAAAAGAGAAAUCTT against Cct6b | 2.41 (active) |
| GGUCUACUUUUACGUCUCCTT against Nfatc4 | -0.339 |
| GCCCUGAGACCACGAUAUUTT against AF067063 | 1.48 |
| CCUAUUGAAAAGCCAAACUTT against Lypd11 | -0.651 |
| GCCGGACUUCCCAUCUGUUTT against Srebf1 | -0.784 |
| GGUUAAGGAUGCUCAAGUATT against Krt20 | -0.187 |
| GCUGCCAUUUCGCCAAUCUTT against Mfap4 | -2.65 (active) |
| GGUUGGUUUGGAGAAGGCATT against Krt35 | 2.91 (active) |
| GGCUUCAUAAGAUCAAAGATT against Lca5l | -2.88 (active) |
| GGUCUGGAAAACCAGCUUATT against D630039A03Rik | 1.04 |
| GCAACUGAACCUUCUGCUATT against Morn2 | -1.7 |

| Sequence | z-score |
| --- | --- |
| GGCCAACAAUAUAAAAGACTT against Pus3 | -0.641 |
| GGAUGCUCAUGCUAAGCAGTT against Krt7 | 0.547 |
| GGUGCUGCACAAAUACAUATT against Eef1aknmt | 0.715 |
| GGAGUGAUAGUCAUCAAUGTT against Olfr357 | -0.464 |
| CCUUUGAAAAAGCUUGCCATT against Tor1aip2 | 0.0385 |
| GGAGAAAAGCUGUAUACACTT against Tmem177 | 1.22 |
| GCCAUUCACGACCCACUACTT against Olfr1095 | -0.102 |
| GGUUCCUUUAACUUUGGUUTT against A730089K16Rik | 2.18 (active) |
| CGUGCCAAUUGAAAAAAACTT against Prkn | 1.23 |
| GUGGUAAACAGAAUGGUGATT against Ccdc92b | -1 |
| GUCAUCUUGUUCCAUCUGATT against Olfr1269 | -1.12 |
| CCGUCAAAACAUUACCAUUTT against Hmcn2 | -0.363 |
| GCUGCCUCAUUUCUGGAUGTT against Klk11 | 1.1 |
| GCAGUAUGAGGUAAAUUAUTT against Amer3 | 1.05 |
| GGCGAAUGUGUGAAGAGGCTT against H2-Q5 | -1.97 |
| GGCCGUUAUGUUUUACAAGTT against Dnajc19 | 0.00748 |
| GGUAAACUUGACAAUAGGATT against Zc3h14 | -0.512 |
| GGUUGUUGGAAAAGAUGAATT against Ids | -1.55 |
| GGCAUUGGUGUUUCAUUAATT against Gpm6a | 1.2 |
| CCUGGUGCUUCGUAAUUACTT against Cyp11a1 | -1.03 |
| CCAUCUAACCCUAUAUUAGTT against G6pdx | -1.21 |
| GCUAUUCAAUCUGAGGAAATT against Olfr1278 | 0.246 |
| GCUGUCACUUUGAAUCCCUTT against Nrg1 | -0.988 |
